In the library only some 18% were active in any assay of this set; here they are far more common.
TDP1 cell CPT – qHTS for Inhibitors of human tyrosyl-DNA phosphodiesterase 1 (TDP1): qHTS in cells in presence of CPT | chicken DT40 Tdp1-/-;hTDP1 cells + 20 nM CPT, ATP luminescence, 48 h | Potency, µM (doses to about 46.2 µM), most hits filed as inhibitors | hit rate 12% among 420,000 | AID 686979, 2013; note: nearly all actives have a fitted effect of over 55% in size
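Chicken DT40 Tdp1-/- cells stably complemented with human TDP1 were seeded at 400 cells/well in medium containing 20 nM camptothecin, exposed to pin-transferred compounds, and grown at 37 °C for at least 48 hr. Viability was read as ATP luminescence.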
LDHA block – qHTS assay for inhibitors of human lactate dehydrogenase | hit rate 0.15% among 480,000 | purified LDHA, NADH/diaphorase-resazurin fluorescence; hits give low values | activity change, % (values are at about 110 or 230 µM) | AID 1347041, 2019; in the data active = activity change below about -30%; inconclusive = mostly about -25% to -30%
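LDH5 2 nM; NADH 0.06 mM, pyruvate 0.2 mM; 200 mM Tris pH 7.4, EDTA, Tween-20; 5 min RT. Detection: diaphorase 0.133 mg/mL + resazurin 37 µM, fluorescence ex540/em590 at 0 and 20 min; normalized to enzyme-free and DMSO wells.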
RORg inh – qHTS for inhibitors of ROR gamma transcriptional activity; Drosophila S2 Gal4-RORgamma UAS-luciferase reporter, 20 h; Potency, µM (series often up to 53.6 µM), most hits filed as inhibitors; hit rate 5.4% among 310,000; note: nearly all actives have a fitted effect of over 60% in size
Target sequence (P51450 whole entry, looked up, the tested form may be a part): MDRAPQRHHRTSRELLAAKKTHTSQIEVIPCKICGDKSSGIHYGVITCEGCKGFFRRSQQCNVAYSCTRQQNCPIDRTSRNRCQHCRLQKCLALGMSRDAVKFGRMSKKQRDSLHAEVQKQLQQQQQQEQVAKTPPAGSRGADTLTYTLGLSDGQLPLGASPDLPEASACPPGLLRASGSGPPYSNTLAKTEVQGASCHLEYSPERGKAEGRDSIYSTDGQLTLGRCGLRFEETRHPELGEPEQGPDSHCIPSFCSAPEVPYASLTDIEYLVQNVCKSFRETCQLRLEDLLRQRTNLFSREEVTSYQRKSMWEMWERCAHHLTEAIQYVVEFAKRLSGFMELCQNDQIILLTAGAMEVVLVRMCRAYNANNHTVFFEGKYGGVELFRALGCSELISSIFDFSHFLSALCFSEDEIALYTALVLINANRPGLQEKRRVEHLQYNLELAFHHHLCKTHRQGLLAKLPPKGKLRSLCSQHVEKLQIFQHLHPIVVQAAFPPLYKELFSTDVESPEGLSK
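Stable Schneider cell line, Gal4 DNA-binding domain fused to ROR gamma, UAS-luciferase. Cmpd 1 hr RT → CuSO4 700 uM final → 20 hr RT → luciferase reagent 10 min → luminescence.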
VP16 counter – VP16 counterscreen qHTS for inhibitors of ROR gamma transcriptional activity. Drosophila S2 Gal4-VP16 UAS-luciferase, luminescence, 20 h. Potency, µM (highest dose often 53.6 µM), hits mostly inhibitors. hit rate 3.5% among 310,000. AID 2546, 2010;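 note: Gal4-VP16 expression switched on by copper sulfate through the metallothionein promoter; nearly all actives have a fitted effect of over 50% in size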
IL-1B inflam inh – qHTS for Inhibitors of Inflammasome Signaling: IL-1-beta AlphaLISA Primary Screen. hit rate 4.7% among 360,000. THP-1 LPS/ATP IL-1B secretion, AlphaLISA, 16 h; hits give low values. AID 743279, 2014. activity change, % at 57.5 µM; in the data active = activity change below about -50%; inconclusive = mostly about -30% to -49%
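THP-1 cells pretreated 1 hr with compounds (up to 57.5 uM final), then stimulated with LPS (250 ng/mL final) plus ATP (1.25 mM final); secreted IL-1B measured by AlphaLISA after 16 hr, decreased signal indicating inhibition.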
TDP1 cell noCPT – qHTS for Inhibitors of human tyrosyl-DNA phosphodiesterase 1 (TDP1): qHTS in cells in absence of CPT | hit rate 15% among 420,000 | DT40 Tdp1-/- hTDP1 cells, no CPT, ATP luminescence, 48 h | Potency, µM (top dose mostly 46.2 µM), usual class: inhibitors; note: nearly all actives have a fitted effect of over 55% in size
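Stably hTDP1-transfected Tdp1-null chicken DT40 cells were treated with library compounds minus camptothecin and grown for at least 48 hr at 37 °C, after which cellular ATP was quantified by luminescence.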
Hits are given with their value; - = inactive; ? = inconclusive; . = not tested or not shown; [ ] = dose if it differs, or a comment. Unless noted, calls come from the whole dose curve; as a rule, active = well fitted curve in the direction sought with a large enough effect; inconclusive = small, poorly fitted or top-dose-only effect, or another doubt; inactive = no such curve, though single readings can be large; an effect the other way counts as inactive or inconclusive.

SMILES	TDP1 cell CPT	LDHA block	RORg inh	VP16 counter	IL-1B inflam inh	TDP1 cell noCPT
Cc1ccc2cc(NC(=O)c3ccc(C(C)(C)C)cc3)ccc2n1	?	-	-	-	-101	?
O=C(NC1CCCC1)c1cc(-c2ccncc2)nc2c(Cl)cccc12	.	-	.	.	.	.
Cn1c(COc2ccc(Br)cc2)nnc1SC1CCc2ccccc2C1=O (stereo unspecified)	?	-	22µM	?	-	?
CCCCc1cc(=O)oc2cc(OCc3cc(OC)c(OC)c(OC)c3)c(Cl)cc12	?	-	-	-[0.365 µM]	-	15µM
Cc1ccccc1NC(=S)NCc1ccc2c(c1)cc(C)n2C	2.9µM	-	6.3µM	11µM	-	3.3µM
CCOc1ccc(CNC(=O)CSc2c3c(nc4ccc(Cl)cc24)CCCC3)cc1	-	-	.	.	.	-
CCN1CCN(C(c2cccs2)C(C)NS(=O)(=O)c2ccc(Br)cc2)CC1 (stereo unspecified)	?	-	-	-	-	25.9µM
CCOc1ccc(-c2cc(OC(=O)c3ccc(F)cc3)c3c(C)oc(C)c3c(=O)c2)cc1	?	-	.	.	.	16.4µM
CC(C)Cn1cc(NC(=O)N2CCN(c3cccc(Cl)c3)CC2)c2ccccc2c1=O	7.31µM	-	.	.	.	?
CSc1ccc(/C=C/C(=O)N2CCN(c3ccccn3)CC2)cc1	-	-	13µM	-	-	-
CCOC(=O)C1CSC(Cc2ccc(OCc3ccc([N+](=O)[O-])cc3)cc2)N1 (stereo unspecified)	.	.	14µM	?	.	.
COc1cccc(/C=N/n2c(N)nc3ccccc32)c1OC	-	-	?	?	-68.3	-
O=C(CCl)N1CCN(S(=O)(=O)c2ccc3ccccc3c2)CC1	3.3µM	-	?	?	-99	5.8µM
CC1=C(C(=O)Nc2ccccc2)C(c2cccc(Cl)c2)n2ncc(C(=O)Nc3cccc(C)c3)c2N1 (stereo unspecified)	.	-	.	.	.	.
N#Cc1ccc(NC(=O)c2nc(-c3ccccc3)n(-c3ccccc3)n2)cc1	?	-	?	-	-	?
O=C(/C=C/c1ccccc1)N(Cc1ccc2[nH]ccc2c1)C1CC1	.	-	.	.	.	.
O=S(=O)(c1ccc2ccccc2c1)n1nc(-c2ccco2)nc1NCc1ccc(F)cc1	-	-	.	.	.	-
CCOc1cc(NC(=O)c2cccs2)c(OCC)cc1NC(=O)c1ccccn1	?	-	-	-	-	?
Cc1cc(C)c(OCCCNCc2ccccc2)c(Br)c1	18.4µM	-	-[1.91 µM]	-	-71.9	23.1µM
CCC1(c2ccccc2)NC(=O)N(CC(=O)NC2CCCC2)C1=O (stereo unspecified)	-	-	.	.	-	-
CC(C)C(C)NC(=O)Nc1ccc(C(N)=O)c(Cl)c1 (stereo unspecified)	.	-	.	.	.	.
NNC(=S)NCCc1ccccc1	?	-	3.5µM	10µM	-	?
CC(=O)NC(=S)Nc1cccc2c(C)cc(C)nc12	-	-	1.6µM	11µM	-	-
O=C(C[n+]1cc(-c2ccccc2)n2c1CCC2)Nc1nc(-c2ccccc2)cs1	?	-	?	?	-	23µM
COCCn1c(C)cc(C(=O)COC(=O)c2cc3c(s2)CCC3)c1C	?	-	-	-	-	-
COc1ccc(C(CCNCc2ccc(OC(C)C)cc2)c2ccccc2OC)cc1 (stereo unspecified)	23µM	-	?	?	-89	16µM
CCCCOC(=O)CSc1nnc(-c2cc(OC)c(OC)c(OC)c2)o1	-	-	-	-	-	-
Cc1cccc(CC(=O)Nc2cccnc2)c1	-	-	-	-	-	?
CCOC(=O)c1ccc(NC(=O)C2CCN(S(=O)(=O)CC)CC2)cc1	-	-	-	-	-	-
Fc1ccc(-n2cc(-c3ccccc3)c3c(NN4CCOCC4)ncnc32)cc1	?	-	12.6µM	10µM	-72.6	23.1µM

Screening results from PubChem.
